Records with an inconclusive call do not appear. Active and inactive are the calls of the source. Unless noted, calls come from the whole dose curve; as a rule, active = well fitted cell-killing curve with a large enough effect; inconclusive = small, poorly fitted or top-dose-only effect, or effect the other way; inactive = no such curve, though single readings can be large or run the other way.
What was measured:
[1] = Quantitative High-Throughput drug screen in 47 multiple myeloma cell lines against the NCATS MIPE library collection: XG1_PLB cell viability assay (AID 1919866); note: potency is the fitted concentration of half-maximal effect; nearly all actives have a fitted effect of over 35% in size
How it was run: (§1)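 Myeloma cells (500/well) treated with MIPE 4.0 compounds for 48 h at 37 °C, 5% CO2. Viability read as ATP via CellTiter-Glo luminescence after 5 min at RT; DMSO-only wells = 100%, media-only = 0% viability.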

[2] = Quantitative High-Throughput drug screen in 47 multiple myeloma cell lines against the NCATS MIPE library collection: VP6_DJ cell viability assay (AID 1919867); note: potency is the fitted concentration of half-maximal effect; nearly all actives have a fitted effect of over 40% in size
How it was run: as §1

[3] = Quantitative High-Throughput drug screen in 47 multiple myeloma cell lines against the NCATS MIPE library collection: UTMC2_PLB cell viability assay (AID 1919868); conditions: CellTiter-Glo ATP luminescence, 48 h; viability (% of DMSO control): at 45.8 µM (top of the series) unless noted; note: potency is the fitted concentration of half-maximal effect; nearly all actives have a fitted effect of over 55% in size
How it was run: as §1

[4] = Quantitative High-Throughput drug screen in 47 multiple myeloma cell lines against the NCATS MIPE library collection: PCM6_Riken cell viability assay (AID 1919870); note: potency is the fitted concentration of half-maximal effect; nearly all actives have a fitted effect of over 30% in size
How it was run: as §1

[5] = Quantitative High-Throughput drug screen in 47 multiple myeloma cell lines against the NCATS MIPE library collection: RPMI8226_ATCC cell viability assay (AID 1919871); note: nearly all actives have a fitted effect of over 30% in size; note: potency is the fitted concentration of half-maximal effect
How it was run: as §1

[6] = Quantitative High-Throughput drug screen in 47 multiple myeloma cell lines against the NCATS MIPE library collection: KMS11_JCRBsus cell viability assay (AID 1919873); note: potency is the fitted concentration of half-maximal effect; nearly all actives have a fitted effect of over 50% in size
How it was run: as §1

[7] = Quantitative High-Throughput drug screen in 47 multiple myeloma cell lines against the NCATS MIPE library collection: KMS28BM_JCRB cell viability assay (AID 1919874); note: potency is the fitted concentration of half-maximal effect; nearly all actives have a fitted effect of over 35% in size
How it was run: as §1

[8] = qHTS drug screen for cell cycle checkpoint inhibitors in PARPi-resistant BRCA-mutant ovarian cancer cell lines. (AID 1963452; calls by dose curve); conditions: PEO1/OlaR viability, CellTiter-Glo luminescence, 96 h, stronger effect = lower value
How it was run: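 PEO1, PEO4 and PEO1/OlaR ovarian cancer cells, 600 per well, exposed 96 h at 37C to a dilution series. Viability read by CellTiter-Glo luminescence, normalized to DMSO and empty wells; activity summarized as Z-AUC.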

[9] = Quantitative High-Throughput drug screen in 47 multiple myeloma cell lines against the NCATS MIPE library collection: OPM2_DSMZ cell viability assay (AID 1919872); note: nearly all actives have a fitted effect of over 30% in size; note: potency is the fitted concentration of half-maximal effect
How it was run: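 Approved and investigational drugs from MIPE 4.0 were added by pin tool to 500 cells per well. After 48 hours at 37C, ATP-based CellTiter-Glo luminescence indicated remaining viability.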

[10] = Quantitative High-Throughput drug screen in 47 multiple myeloma cell lines against the NCATS MIPE library collection: PE2_PLB cell viability assay (AID 1919869); note: potency is the fitted concentration of half-maximal effect; nearly all actives have a fitted effect of over 35% in size
How it was run: as §1

[11] = measured here: PEO1 parental Z-AUC

CCN(CC)CCNC(=O)c1ccc2nc(-c3ccccc3)c(-c3ccc(CN4CCC(n5c(=O)[nH]c6ccccc65)CC4)cc3)nc2c1
-1.23: Z-AUC [8, 11]
-1.53: Z-AUC ([8]; measured here: PEO4 Z-AUC)
inactive: Z-AUC [8] -1.13
active: Potency [1] 590 nM | Potency [2] 372 nM | Potency [3] 1320 nM | Potency [4] 332 nM | Potency [5] 20900 nM | Potency [6] 2350 nM | Potency [7] 16600 nM

C1=CCOCc2cc(ccc2OCCN2CCCC2)Nc2nccc(n2)-c2cccc(c2)OCC1
active: Potency [1] 2640 nM | Potency [2] 1050 nM | Potency [3] 1480 nM | Potency [4] 935 nM | Potency [5] 5900 nM | Potency [9] 7430 nM | Potency [6] 1320 nM | Potency [7] 2350 nM

Cc1cc(Nc2cc(CN3CCOCC3)c3nc(C)c(Cc4ccc(Cl)cc4F)n3n2)n[nH]1
-0.486: Z-AUC [8, 11]
-1.95: Z-AUC ([8]; measured here: PEO4 Z-AUC)
inactive: Potency [9] | Z-AUC [8] -0.469
active: Potency [1] 833 nM | Potency [2] 13200 nM | Potency [3] 2350 nM | Potency [4] 16600 nM | Potency [5] 2350 nM | Potency [6] 1180 nM | Potency [7] 14800 nM

O=C(O)C1(Cc2cccc(Nc3nccs3)n2)CCC(Oc2cccc(Cl)c2F)CC1 (stereo not drawn)
-1.84: Z-AUC ([8]; measured here: PEO4 Z-AUC)
inactive: Potency [5] | Z-AUC [8] -0.463
-1.23: Z-AUC [8, 11]
active: Potency [1] 52.6 nM | Potency [2] 148 nM | Potency [3] 37.2 nM | Potency [4] 418 nM | Potency [6] 296 nM | Potency [7] 332 nM

CC1=C(CO)C(=O)O[C@@H]([C@@H](C)[C@H]2CC[C@H]3[C@@H]4C[C@H]5O[C@]56[C@@H](O)C=CC(=O)[C@]6(C)[C@@H]4CC[C@]23C)C1
active: Potency [1] 209 nM | Potency [2] 166 nM | Potency [3] 296 nM | Potency [4] 166 nM | Potency [9] 296 nM | Potency [6] 93.5 nM | Potency [7] 132 nM

COc1ccc(OC)c(-c2nnc3ccc(-c4ccc(OC)c(O[C@@H]5CCOC5)c4)nn23)c1
active: Potency [1] 7430 nM | Potency [2] 6620 nM | Potency [3] 9350 nM | Potency [4] 7430 nM | Potency [5] 18700 nM | Potency [9] 23500 nM | Potency [6] 6620 nM | Potency [7] 7430 nM
inactive: Z-AUC [8] -1.33
-1.98: Z-AUC ([8]; measured here: PEO4 Z-AUC)
-1.59: Z-AUC [8, 11]

Nc1ccc(C(=O)c2cc3c(ccc4ccccc43)[nH]2)cc1
-0.727: Z-AUC [8, 11]
inactive: Z-AUC [8] -0.0185
active: Potency [1] 662 nM | Potency [2] 3720 nM | Potency [3] 9350 nM | Potency [10] 2960 nM | Potency [9] 6620 nM | Potency [6] 743 nM | Potency [7] 935 nM
-0.792: Z-AUC ([8]; measured here: PEO4 Z-AUC)

O=c1[nH]nc(Sc2ncc([N+](=O)[O-])s2)n1-c1ccc2c(c1)OCCO2
inactive: Z-AUC [8] 0.0772
active: Potency [1] 2090 nM | Potency [2] 2350 nM | Potency [3] 2350 nM | Potency [4] 1480 nM | Potency [5] 3720 nM | Potency [9] 8330 nM | Potency [6] 2960 nM | Potency [7] 2960 nM
-0.291: Z-AUC ([8]; measured here: PEO4 Z-AUC)
0.187: Z-AUC [8, 11]

— PubChem BioAssay (NCATS)
